ATXN2 expr inh: inhibitors of ATXN2 expression. HEK-293 ATXN2-luciferase reporter, luminescence, 24 h. Potency, µM (series often up to 57 µM), without a hit: top-dose activity change, negative = inhibition, actives largely listed as inhibitors. 360,000 compounds, 0.72% hits; note: % is set by controls: 0 for no effect and ±100 for the full control effect; nearly all actives have a fitted effect of over 55% in size
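ATXN2-luciferase reporter cells (luciferase flanked by upstream and downstream ATXN2 gene portions) were treated 24 h at 37 °C with compounds at up to 57 uM. SteadyGlo luminescence gave expression; GF-AFC fluorescence gave viability.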
Nrf2 activator: activates Nrf2 signaling; AREc32 ARE-luciferase reporter (MCF7-derived line), luminescence, 24 h; Potency, µM (top dose mostly 46.1 µM), inactives show at the top dose activation, usual class: activators; 410,000 compounds, 0.31% hits; note: % of control where 0% means no effect; nearly all actives have a fitted effect of over 65% in size
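Each well held 1000 AREc32 cells, which were incubated with compound for 24 hr at 37 deg C after overnight attachment, and ARE reporter activity was quantified by firefly luciferase luminescence.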
ATXN viability: cell viability loss in ATXN counter-screen; S2 cells (HEK-293 line with an ATXN2-luciferase reporter) viability, CellTiter-Fluor protease fluorescence, 24 h; Potency, µM (series often up to 56.7 µM), most hits filed as cytotoxic; 400,000 compounds, 0.49% hits; note: nearly all actives have a fitted effect of over 40% in size
A549 tox: A549 cytotoxicity, counter-screen for Nrf2 inhibitors. Potency, µM (highest dose often 46 µM), for inactives: at the highest dose activity change, negative = cytotoxicity, hits mostly inhibitors. A549 ARE-Fluc cells, CellTiter-Fluor viability, 18-24 h. 390,000 compounds, 0.16% hits; note: % is set by controls: 0 for no effect and ±100 for the full control effect
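Cytotoxicity counterscreen: CellTiter-Fluor fluorescence was measured in A549 ARE_Fluc cells after 18-24 h of compound exposure in a concentration series. The subsequent BugLite luminescent read reports ARE-luciferase activity.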
Nrf2 inh: blocks Nrf2 signaling | A549 ARE-Fluc reporter, luciferase luminescence, 18-24 h | Potency, µM (doses to about 46 µM), inactives show at the top dose activity change, negative = inhibition, hits mostly inhibitors | 360,000 compounds, 2.1% hits; note: % is set by controls: 0 for no effect and ±100 for the full control effect; nearly all actives have a fitted effect of over 60% in size
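Concentration-response testing used A549 ARE_Fluc cells at 5000 cells/well. Following an 18-24 h compound incubation, viability was read by fluorescence (Ex 405/Em 525) and luciferase output by luminescence.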
An asterisk follows results filed as active; i = inactive; ? = inconclusive; · = no result shown; [ ] = another dose, or the depositor's remark. Most compounds without a hit are left out; they make up all but 2.9% or so of the library. Calls come from the whole dose curve; as a rule, active = well fitted curve in the direction sought with a large enough effect; inconclusive = small, poorly fitted or top-dose-only effect, or another doubt; inactive = no such curve, though single readings can be large; an effect the other way counts as inactive or inconclusive. Potency is the fitted concentration of half-maximal effect.

SMILES	ATXN2 expr inh	Nrf2 activator	ATXN viability	A549 tox	Nrf2 inh
CCOC(=O)[C@]12Cc3cc(OC)ccc3[C@H]1N(CC(=O)OC)C(=O)c1cc(OC)ccc12	20µM*	-2.5%	12.6µM*	·	·
COc1ccc(N2CCN(CCCN)CC2)cc1	-0.3%	-0.1%	i	-2.6%	-6.3%
Cc1oc(-c2ccccc2Cl)nc1CN1C(=O)CN=C(c2ccccc2)c2cc(Cl)ccc21	?	-0.7%	·	?	?
COC(=O)C(O)(c1ccc(NC(=O)Oc2ccccc2)cc1)C(F)(F)F (configuration not stated)	0.9%	0.5%	i	-2.5%	14.6%
COc1ccc(NC(c2ccccc2)P(=O)(Oc2ccccc2)Oc2ccccc2)cc1 (configuration not stated)	·	0.2%	i	-2.3%	-27.2%
CC(C)c1oc(=O)cc2c1[C@@H](O)[C@H]1OC(=O)[C@@]3(C)CC[C@@H](O)[C@@]2(C)C13 (some centres not stated)	12.6µM*	-3.2%	?	?	18.4µM*
CCOC(=O)[C@]12Cc3cc(C)ccc3[C@H]1N(Cc1ccccc1)C(=O)c1cc(OC)ccc12	?	-3.0%	31.6µM*	·	·
O=P(C(c1c[nH]c2ccccc12)N1CCOCC1)(N1CCOCC1)N1CCOCC1 (configuration not stated)	-5.4%	-0.7%	i	0.0%	9.4%
CCCC1=Nc2cc(C(=O)NCCCN(CC)CC)ccc2Sc2ccccc21	31.6µM*	5.6%	?	6.6%	?
COc1cccc(NC(=O)N2CCc3nc(Nc4ccc(C(C)C)cc4)ncc3C2)c1	0.0%	-2.4%	?	·	·
CC(=O)CC(C)(C)n1c[n+](C)nn1	-14.3%	0.0%	i	1.2%	6.7%
COC(=O)C1=C(c2ccc(-c3ccccc3)c(F)c2)C[C@@H]2CC[C@H]1N2C(=O)N1CCCC1	?	0.6%	?	-1.3%	20.6µM*
CCOC(=O)[C@]12Cc3cc(Cl)ccc3[C@H]1N(Cc1ccccc1)C(=O)c1ccccc12	-24.5%	7.0%	i	?	?
CN(C)S(=O)(=O)c1ccc(C(=O)NNc2nc(-c3ccccc3)c3cc(Br)ccc3n2)cc1	-15.2%	5.0%	i	-20.3%	13µM*
CS(=O)(=O)c1ccc(C2=C(CNC(=O)c3ccc([N+](=O)[O-])cc3)[C@H]3CC[C@@H](C2)N3Cc2ccccc2)cc1	-2.1%	3.5%	i	·	·
COC(=O)C1=C(c2ccc(-c3ccccc3)c(F)c2)C[C@@H]2CC[C@H]1N2C(=O)N1CCc2cc(OC)c(OC)cc2C1	?	3.1%	?	-14.4%	16.4µM*
COC(=O)C1=C(c2ccc(-c3ccccc3)c(F)c2)C[C@@H]2CC[C@H]1N2C(=O)N1CCCCC1	?	3.8%	?	-20.8%	?
c1ccc(N2CCN(c3ncnc4c3nc3n4CCCC3)CC2)cc1	·	-0.3%	·	-12.9%	23.1µM*
COC[C@H]1OC(=O)c2coc3c2[C@@]1(C)C1=C(C3=O)[C@@H]2CCC(=O)[C@@]2(C)C[C@H]1OC(C)=O	-23.4%	?	i	16.4µM*	3.66µM*
O=C(NC1CCCCC1)c1ccc(CSc2nc3ccncc3n2Cc2ccc(F)cc2)cc1	?	-0.4%	?	-6.4%	?
COc1ccc(N2CCN(c3ncnc4c3nc3n4CCCCC3)CC2)cc1	-15.3%	1.8%	i	-22.5%	16.4µM*
CCCCCCCSc1cc(OC)c(CCN(C)C)cc1OC	22.4µM*	-1.1%	·	0.9%	0.6%
CCCC1=Nc2cc(C(=O)NCCc3ccc(OCC)cc3)ccc2Sc2ccccc21	-16.3%	-0.1%	i	-5.9%	?
Cc1ccc(Cl)cc1N1CCN(c2ncnc3c2nc2n3CCCC2)CC1	·	-0.8%	·	-6.1%	?
COc1ccc(CCNCc2ccc(OC)c(OC)c2OC)cc1	1.8%	-0.3%	i	-6.0%	12.5%
SMILES	ATXN2 expr inh	Nrf2 activator	ATXN viability	A549 tox	Nrf2 inh
CC(C)c1oc(=O)cc2c1[C@@H](O)[C@H]1OC(=O)[C@@]3(C)C[C@@H](O)[C@@H](O)[C@@]2(C)C13 (some centres not stated)	?	-2.4%	?	?	18.4µM*
CC(CNC(=O)c1ccc(CSc2nc3ccncc3n2Cc2ccc(F)cc2)cc1)c1ccccc1 (configuration not stated)	-25.6%	2.7%	?	-9.0%	23.1µM*
COC(=O)C(O)(c1ccc(NC(=S)NC(=O)c2ccccc2)cc1)C(F)(F)F (configuration not stated)	1.1%	5.7%	i	-9.4%[1.84 µM]	16.4µM*
CCOC(=O)[C@]12Cc3cc(OC)ccc3[C@H]1N(C)C(=O)c1cc(OC)ccc12	?	-3.5%	14.1µM*	·	·
CC(C)CCNC(=O)c1c(N)n(Cc2ccc3c(c2)OCO3)c2nc3ccccc3nc12	?	0.1%	i	16.4µM*	20.6µM*
CC(=O)N1CCN(c2ccc(OC[C@H]3CO[C@](Cn4ccnc4)(c4ccc(Cl)cc4Cl)O3)cc2)CC1	?	11.0%	?	-1.2%	18.4µM*
CCCC1COC(Cn2cncn2)(c2ccc(Cl)cc2Cl)O1 (configuration not stated)	-4.1%	-0.5%	i	3.1%	-6.2%
CCC(CC)(CNC(=O)CCCO)c1cccc(OC)c1	8.7%	·	i	·	·
Cc1nn(C(C)(C)C)c(C)c1/C=N/OC(=O)Nc1ccc(Cl)c(Cl)c1	·	-2.3%	i	6.8%	1.84µM*
Cc1ccccc1-n1c(/C=C/c2c(C)[nH]c3ccccc23)nc2ccccc2c1=O	·	-2.0%	·	?	20.6µM*
COc1ccc(-c2nc(NC(=O)Cn3c(=O)oc4ccccc43)sc2C)cc1	-19.4%	3.6%	i	-17.3%	18.4µM*
O=C(NCC1=C(c2cccc3ccccc23)C[C@@H]2CC[C@H]1N2Cc1ccco1)c1ccc([N+](=O)[O-])cc1	?	-2.8%	14.1µM*	·	·
COc1cccc(C(c2nnnn2C2CCCCC2)N2CCC3(CC2)C(=O)NCN3c2ccccc2)c1OC (configuration not stated)	?	-2.6%	?	·	·
O=C1NCN(c2ccccc2)C12CCN(C(c1ccnc3ccccc13)c1nnnn1C1CCCC1)CC2 (configuration not stated)	14.3%	-0.5%	i	·	·
Cc1ccc(NC(=O)Cn2c(=O)oc3ccccc32)cc1C	-2.7%	0.1%	?	-2.1%	4.5%
C=CCN1CC[C@]23c4c5ccc(O)c4OC2C(O)C=CC3[C@H]1C5 (some centres not stated)	5.4%	-0.1%	i	-7.3%	4.5%
COC(=O)C1=C(c2ccc(-c3ccccc3)c(F)c2)C[C@@H]2CC[C@H]1N2C(=O)N1CCC(C)CC1	-34.8%	0.5%	?	-7.2%	16.4µM*
O=C(CNC(=O)c1ccc(Cl)cc1)Nc1ccc(Br)cc1C(=O)c1ccccc1	-13.7%[11.3 µM]	4.5%	i	-2.9%	?
